# About 100 (1.7%) of roughly 5,900 compounds were called active. This excerpt belongs to a sample that is enriched for actives. Values without a mark were called inactive.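 Rule for the calls: active = binding response below 72% of control, or above a set upper limit, though filed actives all read lower; inactive = the rest.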
# Target: Mitogen-activated protein kinase kinase kinase 3 (Homo sapiens) (UniProt Q99759)
# Experiment: blockers of MEK5-MEKK3 PB1 association – biochemical, bead multiplex flow cytometry, single concentration, wildtype, confirmation (AID 1894);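 note: 100% = DMSO only wells and 0% = binding blocked by excess unlabeled MEK5; lower values mean stronger disruption of MEK5 binding to MEKK3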
# Settings: Alexa488-MEK5 binding to MEKK3, at 10 µM, active compounds read low
# Chain of Mitogen-activated protein kinase kinase kinase 3 (Homo sapiens) (Q99759 whole entry, looked up): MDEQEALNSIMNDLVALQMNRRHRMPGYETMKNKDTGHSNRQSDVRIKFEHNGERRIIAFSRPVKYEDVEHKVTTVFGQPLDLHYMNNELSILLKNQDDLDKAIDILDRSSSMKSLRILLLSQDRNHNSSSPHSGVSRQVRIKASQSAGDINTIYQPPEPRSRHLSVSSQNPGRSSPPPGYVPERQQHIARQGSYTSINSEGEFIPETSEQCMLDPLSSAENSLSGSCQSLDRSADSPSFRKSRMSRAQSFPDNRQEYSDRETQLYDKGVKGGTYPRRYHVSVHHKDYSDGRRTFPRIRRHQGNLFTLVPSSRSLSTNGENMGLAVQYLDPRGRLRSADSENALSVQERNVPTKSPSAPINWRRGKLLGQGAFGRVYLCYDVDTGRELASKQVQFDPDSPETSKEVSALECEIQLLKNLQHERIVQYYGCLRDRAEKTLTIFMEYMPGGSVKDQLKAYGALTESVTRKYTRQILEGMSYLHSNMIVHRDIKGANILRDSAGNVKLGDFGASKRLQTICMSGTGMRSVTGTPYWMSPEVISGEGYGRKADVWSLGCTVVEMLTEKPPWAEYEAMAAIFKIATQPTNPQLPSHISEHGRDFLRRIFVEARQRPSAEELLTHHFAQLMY
row,SMILES,binding response (% of control)
1,CCCN(CCC)c1nc2c(C)cccn2c(=O)c1/C=C1/SC(=S)N(Cc2ccco2)C1=O,86%
2,O=C(Nc1ccc(Cl)cn1)c1cnn2cccnc12,105%
3,CNC(C)C#Cc1ccc2sc3cc(OC)c(OC)cc3c(=O)c2c1 (configuration not stated),104%
4,CCOC(=O)c1c(NC(=O)c2ccc(S(=O)(=O)N(C)CC3CCCO3)cc2)sc2c1CC(C)(C)NC2(C)C (configuration not stated),99%
5,CCOC(=O)c1sc2nc(C)nc(SCC(N)=O)c2c1C,109%
6,CC(=O)Nc1ccc(N2CCOCC2)c(C(=O)Nc2cccc(C)c2)c1,105%
7,CCn1cc(CN2CCC(C(=O)Nc3cccc(-c4cccc(Cl)c4)c3)CC2)cn1,116%
8,CC1(C)OC(=O)N2CCc3ccccc3C21C (configuration not stated),104%
9,Cc1onc(-c2ccccc2Cl)c1C(=O)OCC(=O)c1ccccc1,100%
10,Cc1ccccc1C(=O)NNC(=O)CN1C(=O)c2ccccc2C1=O,93%
11,O=C(COC(=O)CNC(=O)c1ccco1)Nc1ccc(F)cc1,103%
12,C/C=C/c1ccc(OCCCCN2CCC(C)CC2)c(OC)c1,103%
13,Cc1c(CN2CCC(CO)(CCOc3ccccc3)CC2)[nH]c2ccc(Cl)cc12,112%
14,FC(F)(F)c1cccc(N/N=C/c2ccccc2)c1,105%
15,Cn1c(=NC(=O)CSCC(=O)N2CCOCC2)sc2ccccc21,86%
16,Cc1cccc(CSc2nnc(C)c(=O)n2N)c1,103%
17,Cc1ccc(Nc2nc(CSc3nnc(-c4ccncc4)n3-c3ccccc3C)cs2)cc1,103%
18,COC(=O)CCc1sc(Nc2ccc(Br)cc2)nc1-c1ccc(OC)cc1,106%
19,COc1cccc(C2CC(c3ccccc3)=NN2S(=O)(=O)c2ccccc2)c1OC (configuration not stated),100%
20,Cn1c2ccccc2c(=O)c2c(=O)n(Cc3ccco3)c(COc3ccccc3)nc21,100%
21,CCOc1ccc(NC(=O)Nc2cc(C)ccc2OC)cc1,100%
22,Cc1ccc(N2C(=O)CC(N3CCSCC3)C2=O)c(C)c1 (configuration not stated),102%
23,CC(C)CC(=O)N1CCN(Cc2ccccc2Br)CC1,107%

row,SMILES,binding response (% of control)
1,Cc1cccn2c(=O)c(/C=C3\SC(=S)N(CC(C)C)C3=O)c(NCCCOC(C)C)nc12,86%
2,Cc1cccc(-c2ncc(CN3CCC(CO)(CCCc4ccccc4)CC3)cn2)c1,107%
3,C=CCN(CC=C)S(=O)(=O)c1ccc(C(=O)Nc2sc3c(c2C(N)=O)CCCCC3)cc1,100%
4,Cc1c(-c2ccccc2)cn2c1-c1ccc(C)n1CC2,93%
5,Cc1cc(C)c(NC(=O)C[N+](C)(C)CC(O)COc2cccc3ccccc23)c(C)c1 (configuration not stated),108%
6,N#C/C(=C\C1=C(N2CCOCC2)C(=C\c2ccccc2)/CC1)C(=O)Nc1ccccc1F,27% (active)
7,Cc1ccc(S(=O)(=O)NC(=O)N2CCCC(C)(C)C2)cc1,98%
8,Cn1ccc(=Nc2ccc(NC(=O)c3ccc(N=c4ccn(C)c5ccc([N+](=O)[O-])cc45)cc3)cc2)cc1,105%
9,COc1cc(-c2nc(-c3ccncc3)no2)cc(OC)c1OC,104%
10,C=CCn1c(P(C)(=O)O)nc2ccccc21,97%
11,CCc1ccc2nc(Nc3ncc(C(C)=O)c(C)n3)nc(C)c2c1,102%
12,Cc1nn(-c2ccccc2)c(NC(=O)c2cccs2)c(-c2ccc(Cl)cc2)c1=O,101%
13,COc1ccc(C2CC(c3cccs3)=NN2c2nc(C)c(C(C)=O)s2)cc1OC (configuration not stated),97%
14,COC(=O)c1cc(NC(=O)c2cc(C(C)(C)C)nn2Cc2cccc(C)c2)ccc1N1CCOCC1,99%
15,O=C(O)C1CCN(c2ccc([N+](=O)[O-])cc2[N+](=O)[O-])CC1,102%
16,C/C(=N\NC(=O)CNC(=O)C(c1ccccc1)c1ccccc1)c1ccc(C)cc1,108%
17,Cn1c(SCc2nc3ccccc3s2)nnc1-c1ccc2c(c1)OCO2,98%
18,COc1cccc(NC(=S)NCc2ccccn2)c1,96%
19,O=C(CN1CCN(C(=O)c2ccco2)CC1)Nc1ccc(Cl)c(C(F)(F)F)c1,104%
20,Cc1ccc(N(CCC(=O)O)S(=O)(=O)c2cccc(C(F)(F)F)c2)cc1,102%
21,COc1cc(C)nc(N2CCCC(C(=O)NCC(C)C)C2)n1 (configuration not stated),96%
22,CC(C)(C)NC(=O)Cn1cnc([N+](=O)[O-])n1,97%
23,COc1cccc(OC)c1C(=O)Nc1ccc(Cc2ccncc2)cc1,101%

row,SMILES,binding response (% of control)
1,Cc1nc2cc(S(=O)(=O)C(F)(F)F)ccc2s1,101%
2,CC(C)c1ccc(C(=O)NCCCc2ccccc2)cc1,98%
3,c1ccc(Nc2nc(N3CCOCC3)c3ccccc3n2)cc1,106%
4,COc1cccc(/C=N\NC(=O)C2=NNC(=O)C2C)c1O (configuration not stated),100%
5,O=C(NC1CCN(Cc2ccccc2)CC1)c1ccc(Oc2cc(Cl)cc(Cl)c2)o1,97%
6,COc1ccccc1CC(=O)Nc1ccc([N+](=O)[O-])cc1OC,98%
7,Cc1ccc2c(C)c(C(=O)N3CCN(c4ccncc4)CC3)oc2c1C,108%
8,CCCCN1C(=O)/C(=C(/C#N)C(N)=O)c2ccccc21,99%
9,CSCC[C@H](NC(=O)CCCn1nnc2ccccc2c1=O)C(=O)O,102%
10,COc1ccc(NC(=O)Cn2nnc(C(=O)NCCc3ccc(OC)c(OC)c3)c2N)cc1,102%
11,O=C(OCc1cc(Cl)ccc1OC(F)F)c1cccnc1,97%
12,Cc1cc(C)nc(-n2ncc3c2CC(c2ccc(C(C)C)cc2)CC3=O)n1 (configuration not stated),99%
13,CC1CN(C(=O)c2ccccc2NS(=O)(=O)c2cccc([N+](=O)[O-])c2)CC(C)O1 (configuration not stated),101%
14,C/C(CC(=O)NC(C)(C)C)=N\NC(=O)c1ccco1,100%
15,O=C(NCCCN1CCCCCC1)C1CC(=O)N(C2CCCC2)C1 (configuration not stated),2% (active)
16,CC1CCN(C2=NC(=O)/C(=C/c3cn[nH]c3-c3ccccc3)S2)CC1,91%
17,CCN1CCN(c2nc(Nc3cc(OC)ccc3OC)nc(Nc3cc(OC)ccc3OC)n2)CC1,106%
18,C=CCn1c(=S)sc2c(=O)[nH]c(C)nc21,107%
19,Cc1cccc(/C=N/NC(=O)CNc2cccc3ccccc23)n1,110%
20,Cc1ccc(CNC(=O)Cn2c(=O)c3sccc3n(Cc3cccc([N+](=O)[O-])c3)c2=O)cc1,102%
21,O=C(CSc1ccc(-c2ccc(F)cc2)nn1)Nc1ccc2c(c1)OCCO2,104%
22,CCCc1nnc(SCC(=O)N2C(C)CCCC2C)n1CC (configuration not stated),111%
23,C#CCOCCOCCOCCNc1nc(N2CCN(C(=O)C([C@@H](C)CC)n3cc(C(N)COC(=O)C(F)(F)F)nn3)CC2)nc(N2CCN(C(=O)[C@H](CCCCN)n3cc(C(N)CC(C)C)nn3)CC2)n1 (some centres not stated),106%

row,SMILES,binding response (% of control)
1,O=C(Nc1ccc2ccccc2c1)Nc1ccc2snnc2c1,105%
2,CCNC(=O)CSc1nc(-c2ccccc2)cs1,104%
3,COc1cccc(OCC(=O)NNC(=O)c2cnccn2)c1,101%
4,CCOc1nnc(C)c2c(C)n(-c3cccc(Cl)c3)nc12,91%
5,O=C1C=CC(=O)N1c1ccc(N2CCCCC2)cc1,100%
6,CCCCNC(=O)N1CCCC(N(C)CCc2ccc(OC)c(OC)c2)C1 (configuration not stated),102%
7,N/C(=N\OS(=O)(=O)c1cccc([N+](=O)[O-])c1)c1ccncc1,104%
8,CCOC(=O)N1CCN(CC(=O)n2c(C)c(C)c3ccccc32)CC1,97%
9,CC(=O)N1CCN(S(=O)(=O)c2ccc(C)c([N+](=O)[O-])c2)C1C(C)C (configuration not stated),97%
10,CN(C)CCCNC(=S)N1CCN(c2nc(-c3ccccc3)cs2)CC1,102%
11,FC(F)(F)c1nc(-c2ccccc2)ncc1-c1nnnn1-c1ccccc1,100%
12,CCC(C)OC(=O)C(C)Oc1ccc(-c2ccccc2)cc1 (configuration not stated),108%
13,O=C1Nc2ccc(Br)cc2/C1=N/N=C/C1=C(N2CCOCC2)C(=C\c2ccccc2)/CC1,54% (active)
14,Cc1cccc(OCCNC(=O)CSc2ccc(C(F)(F)F)cc2[N+](=O)[O-])c1,104%
15,C#CCOCCOCCOCCNc1nc(N2CCN(C(=O)[C@H](CCCCN)n3cc([C@@H](N)C(C)CC)nn3)CC2)nc(N2CCN(C(=O)[C@H](Cc3ccc(O)cc3)n3cc([C@@H](N)C(C)CC)nn3)CC2)n1 (some centres not stated),109%
16,O=C(O)CC(Cc1ccccc1)C(=O)Nc1ccc([N+](=O)[O-])cc1 (configuration not stated),100%
17,CCN(CC)C(=O)CC(c1ccc2c(c1)OCO2)c1c(OC)cc(OC)c2c(-c3ccccc3)cc(=O)oc12 (configuration not stated),103%
18,C[C@H]1CCC(=O)N([C@H](CSc2ccccc2)Cc2ccccc2)CC1,108%
19,Cc1ccc(C(=O)N/C(=C/c2ccco2)C(=O)NCCc2c[nH]c3ccccc23)cc1C,105%
20,COc1ccc(CCNC(=O)CSc2nnc3ccc(-c4ccncc4)nn23)cc1,105%
21,CCOC(=O)CN(C)S(=O)(=O)c1ccc(-c2cc(C(=O)OC)sc2C(F)(F)F)cc1,103%
22,O=C(OCC1O[C@@H](OC(=O)c2cc(O)c(O)c(O)c2)[C@@H](OC(=O)c2cc(O)c(O)c(O)c2)[C@@H](OC(=O)c2cc(O)c(O)c(O)c2)[C@@H]1OC(=O)c1cc(O)c(O)c(O)c1)c1cc(O)c(O)c(O)c1 (some centres not stated),1% (active)
23,O=C(Cc1cccs1)N/N=C/c1ccc(OCc2ccccc2)cc1,104%
